Screen size: about 5,500 compounds; about 2,000 (36%) were called active. Not shown: some 18% with an inconclusive outcome. Cut-off read from the data, not from the text of the source: active = normalized growth mostly below about 0.91 (no sharp cut-off); inconclusive = no clear call, values can overlap the other calls; inactive = mostly above about 0.92. This is one part of the list.
Assay: chemical genetic growth profiling, strain panel (AID 1159580);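 note: tested at 20 µM; growth read once vehicle control cultures reached saturation at 30 °C; 1 = growth at the plate median or of vehicle wells; lower values mean less growth of the strain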
Settings: growth OD

Measured: normalized growth

OC(Cn1cncn1)(Cn1cncn1)c1ccc(F)cc1F
inactive: S. cerevisiae deletion strains, locus YJL187C, strain SWE1, active compounds read low 1 | S. cerevisiae deletion strains, locus YJR043C, strain POL32, active compounds read low 0.988 | S. cerevisiae deletion strains, locus YJR075W, strain HOC1, active compounds read low 1.01 | S. cerevisiae deletion strains, locus YKL009W, strain mrt4, active compounds read low 0.994 | S. cerevisiae deletion strains, locus YKL068W, active compounds read low 0.996 | S. cerevisiae deletion strains, locus YKL085W, strain MDH1 (second series), active compounds read low 0.985 | S. cerevisiae deletion strains, locus YKL085W, strain MDH1, active compounds read low 0.985 | S. cerevisiae deletion strains, locus YKL160W, strain elf1, active compounds read low 0.992 | S. cerevisiae deletion strains, locus YKL190W, strain CNB1, active compounds read low 0.997 | S. cerevisiae deletion strains, locus YKR001C, strain vps1, active compounds read low 1.05 | S. cerevisiae deletion strains, locus YKR026C, strain gcn3, active compounds read low 0.999 | S. cerevisiae deletion strains, locus YKR091W, strain srl3, active compounds read low 1.01 | S. cerevisiae deletion strains, locus YLL001W, strain dnm1, active compounds read low 1.01 | S. cerevisiae deletion strains, locus YLL026W, active compounds read low 0.999 | S. cerevisiae deletion strains, locus YLL041C, strain sdh2, active compounds read low 1.01 | S. cerevisiae deletion strains, locus YLR027C, strain aat2, active compounds read low 1 | S. cerevisiae deletion strains, locus YLR058C, strain SHM2, active compounds read low 1 | S. cerevisiae deletion strains, locus YLR102C, strain apc9, active compounds read low 1 | S. cerevisiae deletion strains, locus YLR221C, strain rsa3, active compounds read low 0.996 | S. cerevisiae deletion strains, locus YLR258W, strain gsy2, active compounds read low 1 | S. cerevisiae deletion strains, locus YLR262C, strain YPT6, active compounds read low 0.634 | S. cerevisiae deletion strains, locus YLR268W, strain sec22, active compounds read low 0.969 | S. cerevisiae deletion strains, locus YLR320W, strain mms22, active compounds read low 0.956 | S. cerevisiae deletion strains, locus YLR330W, strain CHS5, active compounds read low 0.99 | S. cerevisiae deletion strains, locus YLR342W, strain FKS1 (second series), active compounds read low 1 | S. cerevisiae deletion strains, locus YLR342W, strain FKS1, active compounds read low 1.01 | S. cerevisiae deletion strains, locus YLR357W, strain rsc2, active compounds read low 1.02 | S. cerevisiae deletion strains, locus YLR370C, strain arc18, active compounds read low 1 | S. cerevisiae deletion strains, locus YLR371W, strain rom2, active compounds read low 1 | S. cerevisiae deletion strains, locus YLR384C, strain iki3, active compounds read low 1 | S. cerevisiae deletion strains, locus YLR418C, strain cdc73, active compounds read low 1.01 | S. cerevisiae deletion strains, locus YML016C, strain PPZ1, active compounds read low 0.998 | S. cerevisiae deletion strains, locus YML032C, strain rad52, active compounds read low 0.995 | S. cerevisiae deletion strains, locus YML120C, strain ndi1, active compounds read low 1 | S. cerevisiae deletion strains, locus YML124C, strain tub3, active compounds read low 1 | S. cerevisiae deletion strains, locus YMR058W, strain fet3, active compounds read low 0.987 | S. cerevisiae deletion strains, locus YMR078C, strain ctf18, active compounds read low 0.992 | S. cerevisiae deletion strains, locus YMR125W, strain sto1, active compounds read low 1.03 | S. cerevisiae deletion strains, locus YMR129W, active compounds read low 1.01 | S. cerevisiae deletion strains, locus YMR205C, strain PFK2, active compounds read low 0.988 | S. cerevisiae deletion strains, locus YMR223W, strain ubp8, active compounds read low 0.98 | S. cerevisiae deletion strains, locus YMR231W, strain pep5, active compounds read low 0.943 | S. cerevisiae deletion strains, locus YMR263W, strain SAP30, active compounds read low 0.988 | S. cerevisiae deletion strains, locus YMR307W, strain GAS1, active compounds read low 1.25 | S. cerevisiae deletion strains, locus YNL067W, strain RPL9B, active compounds read low 1.03 | S. cerevisiae deletion strains, locus YNL071W, strain lat1, active compounds read low 1 | S. cerevisiae deletion strains, locus YNL128W, strain TEP1, active compounds read low 0.965 | S. cerevisiae deletion strains, locus YNL209W, strain ssb2, active compounds read low 1.01 | S. cerevisiae deletion strains, locus YNL233W, strain BNI4, active compounds read low 1.01 | S. cerevisiae deletion strains, locus YNL248C, strain rpa49, active compounds read low 0.994 | S. cerevisiae deletion strains, locus YNL250W, strain rad50, active compounds read low 0.976 | S. cerevisiae deletion strains, locus YNL271C, strain bni1, active compounds read low 0.98 | S. cerevisiae deletion strains, locus YNL298W, strain CLA4, active compounds read low 0.958 | S. cerevisiae deletion strains, locus YNL307C, strain MCK1, active compounds read low 1.01 | S. cerevisiae deletion strains, locus YNL322C, strain KRE1 (second series), active compounds read low 0.996 | S. cerevisiae deletion strains, locus YNR049C, strain mso1, active compounds read low 1.01 | S. cerevisiae deletion strains, locus YNR052C, strain pop2, active compounds read low 0.979 | S. cerevisiae deletion strains, locus YOL006C, strain TOP1, active compounds read low 0.971 | S. cerevisiae deletion strains, locus YOL012C, strain htz1 1.07 | S. cerevisiae deletion strains, locus YOL147C, strain pex11, active compounds read low 1.01 | S. cerevisiae deletion strains, locus YOR001W, strain rrp6, active compounds read low 0.994 | S. cerevisiae deletion strains, locus YOR061W, strain CKA2, active compounds read low 1 | S. cerevisiae deletion strains, locus YOR069W, strain VPS5, active compounds read low 0.992 | S. cerevisiae deletion strains, locus YOR070C, strain gyp1, active compounds read low 0.998 | S. cerevisiae deletion strains, locus YOR080W, strain dia2, active compounds read low 0.987 | S. cerevisiae deletion strains, locus YOR083W, strain WHI5, active compounds read low 0.997 | S. cerevisiae deletion strains, locus YOR106W, strain vam3, active compounds read low 0.964 | S. cerevisiae deletion strains, locus YOR136W, strain idh2, active compounds read low 0.979 | S. cerevisiae deletion strains, locus YOR144C, strain elg1, active compounds read low 1 | S. cerevisiae deletion strains, locus YOR184W, strain ser1, active compounds read low 0.964 | S. cerevisiae deletion strains, locus YOR265W, strain rbl2, active compounds read low 1 | S. cerevisiae deletion strains, locus YOR270C, strain vph1, active compounds read low 0.977 | S. cerevisiae deletion strains, locus YOR290C, strain snf2, active compounds read low 1.01 | S. cerevisiae deletion strains, locus YOR316C, strain cot1, active compounds read low 0.991 | S. cerevisiae deletion strains, locus YPL051W, strain arl3, active compounds read low 0.995 | S. cerevisiae deletion strains, locus YPL078C, strain atp4, active compounds read low 0.992 | S. cerevisiae deletion strains, locus YPL240C, strain hsp82, active compounds read low 0.998 | S. cerevisiae deletion strains, locus YPL241C, strain CIN2, active compounds read low 0.997 | S. cerevisiae deletion strains, locus YPR119W, strain clb2, active compounds read low 0.988 | S. cerevisiae deletion strains, locus YPR141C, strain kar3, active compounds read low 0.989 | S. cerevisiae deletion strains, locus YPR163C, strain tif3, active compounds read low 0.995 | S. cerevisiae deletion strains, locus YPR167C, strain met16, active compounds read low 0.98 | S. cerevisiae deletion strains, strain wtn01, active compounds read low 0.981 | S. cerevisiae strains, strain wild type, active compounds read low 1
active: S. cerevisiae deletion strains, locus YLR039C, strain RIC1, active compounds read low 0.635 | S. cerevisiae deletion strains, locus YLR262C, strain YPT6 (second series), active compounds read low 0.465 | S. cerevisiae deletion strains, locus YPL106C, strain sse1, active compounds read low 0.341
